Rows were chosen to be rich in hits. Some 1% of all compounds tested hit in one or more screens of this group.
F-actin modifier: alters cytoskeleton assembly in HUVEC cells; HUVEC TNFa F-actin phalloidin imaging, high content; inhibition, % at 2 µM; 91,000 compounds, 0.18% hits;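 active = inhibition above the batch mean plus 3 SD and confirmed as a hit by visual image inspection, cut at about 30% in these data, passing the limit was not always enough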
E-sel TNF inh: blocks E-selectin expression induced by TNF alpha. HUVEC TNFa-induced E-selectin immunofluorescence, high content. inhibition, % at 2 µM. 120,000 compounds, 0.71% hits. AID 1246;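 active = inhibition above the batch mean plus 3 SD, and confirmed as a hit on visual image review, cut at about 43% in these data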;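 note: 0% = TNF-stimulated DMSO wells and 100% = unstimulated control wells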
HUVEC tox TNFa: toxic to HUVEC cells under TNF alpha stimulation; HUVEC TNFalpha-stimulated, Hoechst cell count, imaging; cell count reduction, % at 2 µM; 93,000 compounds, 0.17% hits; AID 848;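 active = cell count reduction exceeding the screen mean by over 5 SD, scaled to untreated wells per plate, cut at about 78% in these data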;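 note: cells counted after 24 h of TNF alpha exposure following the 1 h pretreatment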
VCAM1 TNFa inh: reduces TNF alpha induced VCAM1 expression in HUVEC. HUVEC TNFa-induced VCAM-1 immunofluorescence, high-content imaging. inhibition, % at 2 µM. 95,000 compounds, 0.48% hits. AID 802;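 active = inhibition above the batch mean plus 3 SD, with images confirmed as a hit by eye, cut at about 37% in these data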;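 note: 0% = TNF-stimulated DMSO wells and 100% = unstimulated control wells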
* marks the source's active call; other numbers are inactive results; ? = inconclusive; . = no result given.

SMILES	F-actin modifier	E-sel TNF inh	HUVEC tox TNFa	VCAM1 TNFa inh
CCc1ccccc1N(C(=O)c1cccs1)C1C=CS(=O)(=O)C1 (stereo not given)	.	-21	-33	10
COc1ccc(NC(=O)N(Cc2ccc3c(c2)OCO3)C2CC(=O)N(c3ccc(OC)cc3)C2=O)cc1 (stereo not given)	32*	0	-16	-18
COc1ccc(NC(=O)N(CCCN2CCOCC2)Cc2cccnc2)c(OC)c1	-7	61*	-1	14
O=C1c2ccccc2C(Nc2ccc(S(=O)(=O)N3CCCCCC3)cc2)N1Cc1ccco1 (stereo not given)	-2	66*	-8	4
CCOc1ccc(-n2cc(C(=O)NCc3ccco3)c3cc(OC)c(OC)cc3c2=O)cc1	63*	.	-16	-4
O=C(Nc1ccccc1)c1nsnc1C(=O)Nc1ccccc1	.	-12	.	.
COc1ccccc1N1CCN(c2cc(C)nc3nc(C)nn23)CC1	.	18	.	.
Cc1cccc2cc(C#N)c(SCC(=O)N3CCC(C)CC3)nc12	47	7	7	-13
COC(=O)c1ccc(S(=O)(=O)NCc2cccc(OC)c2)n1C	41	64*	-14	9
CCOC(=O)c1ccc(NC(=S)NCCc2ccccc2)cc1	-7	11	.	-33
O=[N+]([O-])c1ccc(O)c(/C=N/Nc2nn[nH]n2)c1	.	-26	.	.
CC(C)(C)C1C/C(=C/c2ccccn2)C(=O)/C(=C/c2ccccn2)C1 (stereo not given)	.	100*	.	.
CCn1c(=O)cc(OCC(=O)NCc2ccco2)c2ccccc21	-58	.	90*	?
COCCCNCC(O)C(F)(F)F (stereo not given)	.	-11	.	.
CCCCn1c(NC(=S)Nc2ccccc2)nc2ccccc21	.	4	.	.
Clc1ccc(CNc2ccc3nnc(-c4ccccc4)n3n2)cc1	.	76*	.	.
C=CCNC(=O)CC(C)C(CCCCC)C(=O)O (stereo not given)	-16	.	-32	-2
CCOC(=O)c1[nH]c(C)c(C(=O)c2ccc(C)cc2)c1C	18	-16	33	48*
COc1ccc(CCNC(=O)CSc2ccsc2[N+](=O)[O-])c(OC)c1	.	7	.	.
C=CCOc1c(Br)cc(CNc2ccc(NC(=O)C(C)C)c(OC)c2)cc1OCC	.	1	.	.
CCc1cccc(CC)c1NC(=O)C1SC(=Nc2ccccc2C)C(c2nc3ccccc3s2)=C1N (stereo not given)	-24	-1	-3	59*
Cn1c(SCc2ccc(C#N)cc2)nnc1-c1cccc(Cl)c1	3	60*	-4	3
COc1ccc(N2CCN(CCCn3c(=S)[nH]c4ncccc4c3=O)CC2)cc1	-6	-2	-3	4
Cc1ccc(NC(=O)CN(C)CC(=O)Nc2cccc(F)c2)cc1S(=O)(=O)N1CCCCCC1	.	3	.	.
CC(C)NC(=O)CCn1nc(-c2ccc(Cl)cc2)c2ccccc2c1=O	.	0	.	.
SMILES	F-actin modifier	E-sel TNF inh	HUVEC tox TNFa	VCAM1 TNFa inh
COc1ccccc1N(C)S(=O)(=O)c1ccc(C(=O)NCC(C)C)cc1	-26	13	28	74*
COc1ccc(N=c2oc3ccc(OC)cc3cc2-c2nc3ccccc3[nH]2)cc1	-12	-4	-1	50*
Cc1csc(NC(=O)CSc2nnc(CCNC(=O)c3cccs3)n2C)n1	-4	3	4	16
C=CCNC(=O)COC(=O)/C=C/c1cccs1	.	-36	.	.
COc1cccc(N=c2oc3ccc(OC)cc3cc2-c2nc3ccccc3[nH]2)c1	-6	14	-6	25
CC1CC(C)CN(CC(C)(C)NS(=O)(=O)c2ccc(Cl)cc2)C1 (stereo not given)	-8	-3	-17	9
O=C(NCc1ccco1)c1ccc(CS(=O)(=O)Cc2ccc(Cl)cc2)o1	-10	.	79*	93*
O=C1C2CCCN2C(c2ccccc2)N1c1cccc(Cl)c1 (stereo not given)	-13	5	5	3
COc1cccc(CC(=O)N[C@@H](CCSC)c2nc3ccccc3[nH]2)c1	.	-86	.	.
Fc1ccc2[nH]c3c(N4CCN(c5ccccc5)CC4)ncnc3c2c1	.	-13	.	.
Cc1ccc(C(c2sc3nc(C)nn3c2O)N2CC(C)OC(C)C2)cc1 (stereo not given)	10	-2	2	1
CCC(C)C1C(C#N)=C(N)Oc2n[nH]c(-c3ccccc3)c21 (stereo not given)	-11	6	29	56*
O=C(c1cccc(C(F)(F)F)c1)N1CCCC1	8	-22	-24	-18
